This passage reports inhibition results from PubChem BioAssay AID624255 (Broad Institute, 2012).

For orientation: inhibition means the change of the read-out against control, counted positive when it falls.

Where “and” joins values, the source holds several entries; their conditions need not be identical. Identical values can stand only once. The campaign covered roughly 77,000 compounds. About 4,600 (6%) were called active. Inconclusive results (about 1%) are left out. Only a selection was taken, and actives are over-represented in it overall. A number with no mark means an inactive call.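 How the source made its calls: active means mean inhibition above about 93%, with at least 55% of replicates each passing it (limit read from the data, passing the limit was not always enough); inconclusive means only one of those two conditions holds; inactive means neither condition holds.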

This test in a line: growth inhibition of T. cruzi in host fibroblasts – cell-based, beta-gal Tulahuen parasites, NIH3T3 host, luminescence, primary screen (AID 624255). The note with it: T. cruzi beta-gal in NIH3T3, GalScreen luminescence, 90 h; at 8.34 µM; active compounds read high.
For the compound `CCCN1C[C@H](C)[C@H](OC)CN(C)C(=O)c2cc(NC(=O)C3CCOCC3)ccc2OC[C@@H]1C`, the inhibition was -22.2%.
As for `C[C@H]1CN([C@@H](C)CO)C(=O)CCCn2nncc2CO[C@H]1CN(C)Cc1ccccc1`, the figure is -4.75%.
For the compound `CCNC(=O)Nc1ccc2c(c1)C(=O)N(C)[C@@H]1CC[C@@H](CC(=O)NCCOC)O[C@@H]1CO2`, the inhibition was 4.1%.
For `CC(C)c1cn(CC[C@@H]2CC[C@@H](NC(=O)C3CC3)[C@H](CO)O2)nn1`, the inhibition was 10.2%.
For `COCC(=O)N(C)C[C@H]1[C@@H](c2ccc(-c3cccnc3)cc2)[C@H](CO)N1C(C)=O` the value was 84.3%.
Consider `C[C@H](CO)N1C[C@H](C)[C@H](CN(C)S(C)(=O)=O)Oc2ncc(C3=CCCCC3)cc2C1=O`, for which the inhibition was 47.7%.
For `N#C[C@@H]1[C@@H](c2ccc(C#Cc3cccc(F)c3)cc2)[C@H](CO)N1C(=O)C1CCOCC1` the value was 83.9%; for `O=C(c1cccc(F)c1)N1CCCCN2[C@H](CO)[C@H](c3ccc(C#CC4(O)CCCC4)cc3)[C@H]2C1`, 88.1%; for `COc1ccccc1NC(=O)N[C@H]1C=C[C@@H](CC(=O)N[C@@H](C)c2ccccc2)O[C@@H]1CO`, 3.52%.
As for `COc1ccccc1-c1ccc2c(c1)O[C@H](CN(C)S(=O)(=O)c1ccc(C)cc1)[C@@H](C)CN([C@H](C)CO)S2(=O)=O`, the figure is 124% (active).
For `C[C@@H]1CCCCO[C@H](CN(C)C(=O)c2ccccc2)[C@@H](C)CN([C@H](C)CO)C(=O)c2cc(NC(=O)Nc3cccc4ccccc34)ccc2O1` the value was -46.1%.
Regarding `COc1ccccc1NC(=O)N1CCCCN2[C@@H](CO)[C@@H](c3ccc(C#Cc4ccccc4)cc3)[C@@H]2C1`, the inhibition was 94.4%.
On to `C[C@@H](NC(=O)C[C@@H]1CC[C@@H](NC(=O)C2CCOCC2)[C@@H](CO)O1)c1ccccc1`, for which the inhibition is 9.21%.
As for `O=C(C[C@H]1C=C[C@H](NC(=O)NC2CCCCC2)[C@H](CO)O1)NCc1ccccc1`, the inhibition was -29.6%.
For `COc1ccc(C#Cc2ccc([C@@H]3[C@@H](CO)N4CCCCN(C(=O)c5ccncc5)C[C@@H]34)cc2)cc1` the value was 98.5% (active); for `C[C@@H]1CN([C@@H](C)CO)S(=O)(=O)c2ccc(C#Cc3ccc(F)cc3)cc2O[C@H]1CN(C)S(C)(=O)=O`, 113% (active); for `Cc1noc(C)c1S(=O)(=O)N(C)C[C@H]1Oc2ccc(N(C)C)cc2CC(=O)N([C@H](C)CO)C[C@@H]1C`, 97.3% (active).
For `Cc1ccc(S(=O)(=O)Nc2ccc3c(c2)C(=O)N([C@@H](C)CO)C[C@@H](C)[C@H](CN(C)Cc2ccc(C(F)(F)F)cc2)O3)cc1` the value was 42.1%.
For `CCC(=O)Nc1ccc2c(c1)C(=O)N(C)[C@H]1CC[C@H](CC(=O)NC3Cc4ccccc4C3)O[C@H]1CO2` the value was 37.2%; for `C[C@@H]1CN([C@H](C)CO)C(=O)Cc2cc(NC(=O)Nc3ccccc3)ccc2O[C@@H]1CN(C)Cc1ccc(C(F)(F)F)cc1`, 86.5%; for `C[C@@H]1CCCCO[C@H](CN(C)Cc2ccc(C(F)(F)F)cc2)[C@H](C)CN([C@H](C)CO)C(=O)c2cc(NC(=O)Nc3ccc(F)cc3)ccc2O1`, 103% (active).
Turning to `COc1ccc(NC(=O)N(C)C[C@H]2OCCCC[C@H](C)Oc3ccc(NS(C)(=O)=O)cc3C(=O)N([C@H](C)CO)C[C@@H]2C)cc1`, the inhibition was 42.5%.
For `Cc1cccc(-c2ccc([C@@H]3[C@@H](CO)N4CCCCN(S(=O)(=O)c5cccs5)C[C@H]34)cc2)c1` the value was 118% (active).
Take `CCCNC(=O)[C@@H]1[C@@H](CO)[C@@H]2Cn3c(cccc3=O)[C@H]1N2C(=O)Nc1cc(F)ccc1F`: the inhibition was 81.1%.
As for `O=C(Nc1cc(F)ccc1F)N1CCCCN2[C@H](CO)[C@@H](c3ccc(-c4cncnc4)cc3)[C@H]2C1`, the figure is 106% (active); as for `C[C@@H]1CCCCO[C@@H](CN(C)S(C)(=O)=O)[C@H](C)CN([C@@H](C)CO)C(=O)c2cc(NS(=O)(=O)c3cccs3)ccc2O1`, -8.12%; as for `CCCC#Cc1ccc([C@@H]2[C@@H](C#N)N(C(=O)C3CCC3)[C@H]2CO)cc1`, 92.4%.
With `CN(C)C(=O)C[C@@H]1CC[C@H]2[C@@H](COC[C@H](O)CN2C(=O)c2ccncc2)O1`, the inhibition was 24.8%.
For the compound `C[C@@H]1CN([C@@H](C)CO)C(=O)c2cccc(NC(=O)c3nc4ccccc4s3)c2O[C@H]1CN(C)S(=O)(=O)c1cccs1`, the inhibition is 82.6%.
For `C[C@H]1CCCCO[C@@H](CN(C)Cc2ccc3c(c2)OCO3)[C@@H](C)CN([C@@H](C)CO)C(=O)c2cc(NS(=O)(=O)c3ccc(F)cc3)ccc2O1` the value was 73.3%; for `C[C@H](CO)N1C[C@H](C)[C@@H](CN(C)S(=O)(=O)c2ccc(F)cc2)Oc2cc(C3=CCCC3)ccc2S1(=O)=O`, 114% (active).
Take `COc1ccc(CN(C)C[C@@H]2Oc3ccc(NS(=O)(=O)c4ccc(F)cc4)cc3C(=O)N([C@@H](C)CO)C[C@@H]2C)cc1`: the inhibition was 11.1%.
For `C[C@H]1CN([C@@H](C)CO)S(=O)(=O)c2ccc(C#CC3CCCC3)cc2O[C@@H]1CN(C)C(=O)c1cccc(F)c1` the value was 115% (active); for `C[C@@H]1CN([C@@H](C)CO)C(=O)c2cc(C#Cc3ccccc3)cnc2O[C@H]1CN(C)C(=O)c1ccccn1`, 108% (active); for `COc1ccc(NC(=O)N(C)C[C@H]2Oc3cc(-c4ccncc4)ccc3S(=O)(=O)N([C@@H](C)CO)C[C@H]2C)cc1`, 53.3%.
For `COC(=O)C[C@@H]1CC[C@@H]2[C@H](COc3ccc(NS(=O)(=O)c4ccccc4F)cc3C(=O)N2C)O1`, the inhibition was 27.2%.
For `COc1cccc(S(=O)(=O)N[C@@H]2CC[C@H](CCNC(=O)Cc3ccncc3)O[C@@H]2CO)c1` the value was -52.5%.
For `Cc1ccc(-c2cnc3c(c2)C(=O)N([C@H](C)CO)C[C@@H](C)[C@H](CN(C)Cc2ccccc2C(=O)O)O3)cc1` the value was -6.32%.
As for `O=S(=O)(c1ccccc1)N1CC[C@@H]2[C@H]1c1cc(C#Cc3cccc(F)c3)ccc1N[C@@H]2CO`, the figure is 102% (active).
Turning to `Cc1ccc(-c2ccc3c(c2)O[C@H](CN(C)C)[C@@H](C)CN([C@@H](C)CO)S3(=O)=O)cc1`, the inhibition is 71.8%.
`O=C(CN1CCOCC1)N1CCCCN2[C@@H](CO)[C@H](c3ccc(-c4ccccc4)cc3)[C@@H]2C1`: the inhibition is 112% (active).
`CNC(=O)C[C@H]1CC[C@H]2[C@@H](COc3ccc(NC(=O)c4cccc(OC)c4)cc3C(=O)N2C)O1`: the inhibition is 3.49%.
`CCCNC(=O)[C@@H]1[C@@H](CO)[C@@H]2Cn3c(ccc(/C=C/c4ccccc4)c3=O)[C@H]1N2CCC`: the inhibition was 59.6%.
For `Cc1cccc(S(=O)(=O)N2C[C@H]3[C@@H](c4ccccc42)[C@H](CO)N3Cc2ccc3c(c2)OCO3)c1` the value was 72.7%; for `CCS(=O)(=O)Nc1ccc2c(c1)C(=O)N(C)[C@@H]1CC[C@@H](CC(=O)N3CCCCC3)O[C@H]1CO2`, 54.2%; for `C[C@@H]1CN([C@H](C)CO)C(=O)c2cc(NC(=O)CCCN(C)C)ccc2O[C@@H](C)CCCCO[C@@H]1CN(C)Cc1ccncc1`, 14.7%.
For `Cc1ccc(S(=O)(=O)N(C)C[C@H]2OCCCC[C@H](C)Oc3ccc(NS(=O)(=O)c4c(C)noc4C)cc3C(=O)N([C@H](C)CO)C[C@@H]2C)cc1` the value was -43.8%; for `C[C@@H]1CN([C@@H](C)CO)C(=O)Cc2cc(NS(=O)(=O)c3ccc(Cl)cc3)ccc2O[C@H]1CN(C)Cc1ccc(C(F)(F)F)cc1`, -1.87%.
Regarding `COc1ccc(CN(C)C[C@@H]2OCCCC[C@H](C)Oc3ccc(NS(C)(=O)=O)cc3C(=O)N([C@@H](C)CO)C[C@H]2C)cc1`, the inhibition was 0.374%.
As for `CNC(=O)C[C@H]1CC[C@H]2[C@@H](COc3ccc(NS(=O)(=O)c4ccc(F)cc4)cc3C(=O)N2C)O1`, the figure is 17.2%.
For `O=C([C@@H]1[C@@H](CO)[C@@H]2Cn3c(ccc(-c4ccccc4)c3=O)[C@H]1N2CCC(F)(F)F)N1CCCCC1` the value was 1.28%.
As for `C[C@@H]1CCCCO[C@H](CN(C)S(=O)(=O)c2cn(C)cn2)[C@H](C)CN([C@@H](C)CO)C(=O)c2cc(NC(=O)Nc3ccc(C(F)(F)F)cc3)ccc2O1`, the figure is 29.7%; as for `O=C(Nc1ccc(F)cc1)N[C@H]1CC[C@H](CCn2cc(-c3ccc(F)cc3)nn2)O[C@@H]1CO`, -16.9%.
`COc1cccc(C(=O)Nc2ccc3c(c2)C(=O)N(C)C[C@@H](OC)[C@@H](C)CN(C)[C@@H](C)CO3)c1`: the inhibition is -27.6%.
For `O=S(=O)(Cc1ccccc1)N1CCCCN2[C@@H](CO)[C@H](c3ccc(-c4cccnc4)cc3)[C@@H]2C1` the value was 106% (active); for `C[C@@H]1CN([C@H](C)CO)S(=O)(=O)c2ccc(C#CC3CCCCC3)cc2O[C@H]1CN(C)C(=O)Cc1ccncc1`, 92.8% and 91.8%; for `CN1C(=O)c2cc(NC(=O)Nc3ccccc3Cl)ccc2OC[C@H]2O[C@@H](CC(=O)O)CC[C@H]21`, 15.3%.
For `COc1ccc(CN(C)C[C@H]2OCCCC[C@@H](C)Oc3ccc(NC(=O)Nc4cccc5ccccc45)cc3C(=O)N([C@H](C)CO)C[C@@H]2C)cc1` the value was 67.6%.
For `C[C@@H]1CN([C@@H](C)CO)C(=O)c2cccc(NC(=O)c3cnccn3)c2O[C@H]1CN(C)Cc1ccc(-c2ccccc2)cc1` the value was 98.7%; for `C[C@@H]1CN([C@H](C)CO)S(=O)(=O)c2ccc(-c3cccc(F)c3)cc2O[C@H]1CN(C)S(=O)(=O)c1ccc(F)cc1`, 118% (active); for `O=C(Cc1ccccn1)NCC[C@H]1CC[C@@H](NS(=O)(=O)c2ccc(F)cc2)[C@H](CO)O1`, 13.9%.
In the case of `COc1ccc(NC(=O)Nc2ccc3c(c2)C(=O)N([C@@H](C)CO)C[C@H](C)[C@H](CN(C)C(=O)Nc2ccccc2)OCCCC[C@@H](C)O3)cc1`, the inhibition was 54%.
For `C[C@@H]1CN([C@H](C)CO)C(=O)c2cc(NC(=O)c3ccccc3)ccc2O[C@@H](C)CCCCO[C@H]1CN(C)S(=O)(=O)c1ccccc1` the value was -19.9%.
For `C[C@H](CO)N1C[C@H](C)[C@H](CN(C)S(=O)(=O)c2ccccc2)Oc2ncc(-c3cccc(C(F)(F)F)c3)cc2C1=O` the value was 118% (active); for `O=C(C[C@H]1CC[C@@H](NC(=O)c2ccncc2)[C@@H](CO)O1)Nc1ccccc1`, 19.5%.
For `Cc1ccc(S(=O)(=O)N(C)C[C@H]2OCCCC[C@H](C)Oc3ccc(NC(=O)Cc4ccccc4)cc3C(=O)N([C@@H](C)CO)C[C@@H]2C)cc1` the value was 110% (active); for `CN1C(=O)c2cc(NC(=O)Cc3cccs3)ccc2OC[C@@H]2O[C@@H](CC(=O)N[C@@H]3CCN(Cc4ccccc4)C3)CC[C@H]21`, 50.2%.
Turning to `CC(C)NC(=O)N(C)C[C@@H]1Oc2ncc(-c3ccc(C(=O)N(C)C)cc3)cc2C(=O)N([C@H](C)CO)C[C@H]1C`, the inhibition is 35.4%.
For `C[C@H]1CN([C@@H](C)CO)S(=O)(=O)c2ccc(C#CCN(C)C)cc2O[C@H]1CN(C)C(=O)c1ccccc1F` the value was 36.4%; for `C/C=C/c1cnc2c(c1)C(=O)N([C@H](C)CO)C[C@H](C)[C@@H](CN(C)C(=O)Nc1ccc(C(F)(F)F)cc1)O2`, 108%; for `O=C(NCc1ccccc1Cl)[C@H]1[C@H](CO)[C@H]2Cn3c(cccc3=O)[C@H]2N1C(=O)C1CCC1`, 19.3%.
As for `O=C(C[C@@H]1C[C@H]2c3cc(NS(=O)(=O)c4ccc(F)cc4)ccc3O[C@H]2[C@H](CO)O1)NC1CCCC1`, the figure is -34%; as for `CO[C@H]1CN(C)C(=O)c2ccc(NC(C)=O)cc2OC[C@H](C)N(CC2CC2)C[C@@H]1C`, 5.22%; as for `O=C(NCC1CC1)[C@H]1[C@H](CO)[C@H]2Cn3c(ccc(/C=C/c4ccccc4)c3=O)[C@@H]1N2C(=O)C1CCC1`, -126%.
With `O=S(=O)(Cc1ccccc1)N1CCCCN2[C@@H](CO)[C@@H](c3ccc(-c4ccc(F)cc4)cc3)[C@@H]2C1`, the inhibition is 98.2% (active).
As for `CN1CCCCN2[C@H](CO)[C@H](c3ccc(-c4ccc(F)cc4)cc3)[C@@H]2C1`, the figure is 14.5%; as for `CC(=O)N(C)C[C@H]1Oc2cc(-c3ccc(C)cc3)ccc2S(=O)(=O)N([C@@H](C)CO)C[C@@H]1C`, 98.5%.
For `CCCNC(=O)N(C)C[C@H]1Oc2ncc(C#Cc3ccncc3)cc2C(=O)N([C@@H](C)CO)C[C@@H]1C` the value was 12.1%.
For `CC(=O)N1[C@@H](CO)[C@@H]2c3ccccc3N(S(=O)(=O)c3ccccc3)C[C@@H]21` the value was 17.9%; for `O=C(C[C@@H]1CC[C@@H]2[C@H](COC[C@H](O)CN2C(=O)Cc2ccccc2)O1)NC1CCC1`, 27.2%.
As to `C[C@@H]1CN([C@@H](C)CO)C(=O)c2cc(C#CCN(C)C)cnc2O[C@H]1CN(C)S(=O)(=O)c1cn(C)cn1`, the inhibition is -8.13%.
As to `C[C@@H]1CN([C@H](C)CO)C(=O)c2cc(-c3cccc(C#N)c3)cnc2O[C@H]1CN(C)C(=O)C1CCC1`, the inhibition was -99.6%.
